The values below come from ChEMBL document CHEMBL2218924, “A broad activity screen in support of a chemogenomic map for kinase signalling research and drug discovery” (Biochem J, 2013).

Assay [1] deals with T1, Tyrosine-protein kinase Tec (Homo sapiens) (UniProt P42680).
T1 sequence (whole entry): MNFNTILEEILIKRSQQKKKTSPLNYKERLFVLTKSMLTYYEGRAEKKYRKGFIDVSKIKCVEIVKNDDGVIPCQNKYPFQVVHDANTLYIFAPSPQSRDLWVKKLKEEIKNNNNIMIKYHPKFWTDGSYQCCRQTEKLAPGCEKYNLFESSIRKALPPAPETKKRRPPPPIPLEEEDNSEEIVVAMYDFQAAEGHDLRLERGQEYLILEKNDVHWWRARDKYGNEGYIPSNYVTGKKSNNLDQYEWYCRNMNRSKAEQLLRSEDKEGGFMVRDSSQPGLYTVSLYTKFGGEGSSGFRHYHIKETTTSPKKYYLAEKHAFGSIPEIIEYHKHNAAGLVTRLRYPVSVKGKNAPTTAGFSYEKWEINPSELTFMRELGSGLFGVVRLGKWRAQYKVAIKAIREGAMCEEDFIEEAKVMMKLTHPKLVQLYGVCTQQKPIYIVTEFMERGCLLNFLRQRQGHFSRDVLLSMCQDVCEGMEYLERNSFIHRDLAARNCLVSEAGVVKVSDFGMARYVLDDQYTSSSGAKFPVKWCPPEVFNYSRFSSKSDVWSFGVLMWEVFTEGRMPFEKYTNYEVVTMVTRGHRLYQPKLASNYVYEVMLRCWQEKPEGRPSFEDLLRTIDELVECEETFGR
The note with it: at 1 µM.

Assay [2] concerns the target T1, Tyrosine-protein kinase Tec (Homo sapiens). The note with it: at 10 µM.
Assay [3] concerns the target Angiopoietin-1 receptor (Homo sapiens) (UniProt Q02763). To be noted: at 1 µM.
The target is the same in assay [4]. To be noted: at 10 µM.
For assay [5], the target named is High affinity nerve growth factor receptor (Homo sapiens) (UniProt P04629). The note with it: at 1 µM.
Chain of High affinity nerve growth factor receptor (Homo sapiens) (P04629 33-796 limits assumed): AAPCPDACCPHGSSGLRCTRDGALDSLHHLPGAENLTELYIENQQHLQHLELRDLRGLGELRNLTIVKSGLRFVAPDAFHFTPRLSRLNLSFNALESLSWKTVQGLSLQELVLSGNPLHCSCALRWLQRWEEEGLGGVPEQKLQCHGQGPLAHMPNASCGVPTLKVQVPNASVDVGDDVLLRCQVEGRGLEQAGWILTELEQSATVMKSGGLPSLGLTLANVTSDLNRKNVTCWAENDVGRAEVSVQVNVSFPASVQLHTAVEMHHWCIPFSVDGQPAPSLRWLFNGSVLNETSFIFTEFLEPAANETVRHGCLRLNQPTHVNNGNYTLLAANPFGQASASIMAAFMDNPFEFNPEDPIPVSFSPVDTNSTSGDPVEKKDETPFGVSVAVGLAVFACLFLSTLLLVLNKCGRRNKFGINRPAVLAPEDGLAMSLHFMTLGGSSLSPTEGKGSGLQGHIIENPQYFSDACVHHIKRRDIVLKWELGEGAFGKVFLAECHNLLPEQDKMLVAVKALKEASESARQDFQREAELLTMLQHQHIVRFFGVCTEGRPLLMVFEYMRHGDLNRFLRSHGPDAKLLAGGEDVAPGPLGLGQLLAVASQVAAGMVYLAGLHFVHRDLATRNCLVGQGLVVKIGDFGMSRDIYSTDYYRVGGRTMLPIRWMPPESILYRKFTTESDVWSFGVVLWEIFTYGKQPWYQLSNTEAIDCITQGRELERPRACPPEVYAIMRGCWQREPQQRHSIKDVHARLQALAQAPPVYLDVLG
The target is the same in assay [6]. The note with it: at 10 µM.
For assay [7], the target named is BDNF/NT-3 growth factors receptor (Homo sapiens) (UniProt Q16620). The note with it: at 1 µM.
Chain of BDNF/NT-3 growth factors receptor (Homo sapiens) (Q16620 32-822 limits assumed): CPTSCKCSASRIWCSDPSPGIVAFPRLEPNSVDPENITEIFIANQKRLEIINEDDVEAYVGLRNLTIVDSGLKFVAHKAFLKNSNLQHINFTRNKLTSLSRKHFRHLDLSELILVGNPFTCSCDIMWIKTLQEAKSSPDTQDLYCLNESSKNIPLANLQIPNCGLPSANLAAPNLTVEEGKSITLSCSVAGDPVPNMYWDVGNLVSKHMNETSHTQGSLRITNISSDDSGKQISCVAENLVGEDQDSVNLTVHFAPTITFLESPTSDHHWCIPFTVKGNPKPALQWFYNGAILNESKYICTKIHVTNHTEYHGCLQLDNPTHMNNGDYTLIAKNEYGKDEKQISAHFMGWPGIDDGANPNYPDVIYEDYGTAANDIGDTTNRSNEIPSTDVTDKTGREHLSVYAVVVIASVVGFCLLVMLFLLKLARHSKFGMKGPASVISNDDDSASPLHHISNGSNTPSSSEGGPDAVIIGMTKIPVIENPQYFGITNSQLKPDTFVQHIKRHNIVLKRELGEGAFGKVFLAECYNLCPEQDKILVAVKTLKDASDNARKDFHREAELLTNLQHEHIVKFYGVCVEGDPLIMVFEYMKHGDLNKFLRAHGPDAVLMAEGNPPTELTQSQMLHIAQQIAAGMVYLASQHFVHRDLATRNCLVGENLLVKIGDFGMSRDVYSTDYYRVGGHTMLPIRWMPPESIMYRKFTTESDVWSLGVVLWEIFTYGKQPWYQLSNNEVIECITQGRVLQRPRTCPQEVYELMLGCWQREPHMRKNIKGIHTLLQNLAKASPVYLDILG
Assay [8] shares this target. The note with it: at 10 µM.
The target in assay [9] is T2, Tyrosine-protein kinase TXK (Homo sapiens) (UniProt P42681).
T2 sequence (whole entry): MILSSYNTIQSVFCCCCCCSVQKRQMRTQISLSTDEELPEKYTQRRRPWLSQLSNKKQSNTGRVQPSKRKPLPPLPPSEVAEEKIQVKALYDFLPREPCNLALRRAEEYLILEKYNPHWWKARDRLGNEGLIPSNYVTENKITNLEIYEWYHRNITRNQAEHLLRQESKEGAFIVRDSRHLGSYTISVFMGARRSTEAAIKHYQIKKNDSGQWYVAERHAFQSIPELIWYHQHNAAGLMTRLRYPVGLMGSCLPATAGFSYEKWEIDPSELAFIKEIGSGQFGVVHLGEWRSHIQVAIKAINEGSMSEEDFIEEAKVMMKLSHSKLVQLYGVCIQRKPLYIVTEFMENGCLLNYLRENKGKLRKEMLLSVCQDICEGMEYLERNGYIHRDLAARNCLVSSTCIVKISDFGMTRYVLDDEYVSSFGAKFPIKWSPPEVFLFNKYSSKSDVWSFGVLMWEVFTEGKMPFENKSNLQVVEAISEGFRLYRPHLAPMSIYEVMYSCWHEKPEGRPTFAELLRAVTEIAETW
The note with it: at 1 µM.

Assay [10] has as its target T2, Tyrosine-protein kinase TXK (Homo sapiens). To be noted: at 10 µM.
The target of assay [11] is T3, Serine/threonine-protein kinase ULK2 (Homo sapiens) (UniProt Q8IYT8).
T3 sequence (whole entry): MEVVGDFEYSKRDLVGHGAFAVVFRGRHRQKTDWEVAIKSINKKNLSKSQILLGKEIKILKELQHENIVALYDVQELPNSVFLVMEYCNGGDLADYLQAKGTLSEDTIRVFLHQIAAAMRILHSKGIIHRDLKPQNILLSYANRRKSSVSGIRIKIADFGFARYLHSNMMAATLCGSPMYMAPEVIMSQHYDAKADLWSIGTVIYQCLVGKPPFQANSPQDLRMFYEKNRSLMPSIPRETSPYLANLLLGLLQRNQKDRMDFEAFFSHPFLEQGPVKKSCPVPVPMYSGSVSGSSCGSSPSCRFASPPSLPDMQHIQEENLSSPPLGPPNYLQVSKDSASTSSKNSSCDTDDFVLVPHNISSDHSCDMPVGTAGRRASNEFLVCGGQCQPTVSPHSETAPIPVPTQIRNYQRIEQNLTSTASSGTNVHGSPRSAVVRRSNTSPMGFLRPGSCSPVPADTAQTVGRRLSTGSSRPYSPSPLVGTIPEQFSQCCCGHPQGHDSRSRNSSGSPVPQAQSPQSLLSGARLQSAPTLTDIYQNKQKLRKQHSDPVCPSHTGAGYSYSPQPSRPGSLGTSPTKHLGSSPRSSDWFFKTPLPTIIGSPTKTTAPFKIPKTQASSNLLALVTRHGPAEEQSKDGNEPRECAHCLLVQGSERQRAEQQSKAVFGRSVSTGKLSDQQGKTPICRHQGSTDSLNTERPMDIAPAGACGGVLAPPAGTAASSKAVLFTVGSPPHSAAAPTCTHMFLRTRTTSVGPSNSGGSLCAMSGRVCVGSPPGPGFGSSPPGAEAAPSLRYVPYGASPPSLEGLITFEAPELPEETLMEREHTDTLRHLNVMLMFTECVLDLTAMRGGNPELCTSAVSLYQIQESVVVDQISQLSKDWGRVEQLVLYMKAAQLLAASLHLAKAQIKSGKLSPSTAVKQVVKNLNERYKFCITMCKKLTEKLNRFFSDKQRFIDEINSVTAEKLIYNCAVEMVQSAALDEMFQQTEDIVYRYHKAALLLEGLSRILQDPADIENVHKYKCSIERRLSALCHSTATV
To be noted: at 1 µM.

Assay [12] concerns the target T3, Serine/threonine-protein kinase ULK2 (Homo sapiens). To be noted: at 10 µM.
Assay [13] addresses T4, Serine/threonine-protein kinase ULK3 (Homo sapiens) (UniProt Q6PHR2).
T4 sequence (whole entry): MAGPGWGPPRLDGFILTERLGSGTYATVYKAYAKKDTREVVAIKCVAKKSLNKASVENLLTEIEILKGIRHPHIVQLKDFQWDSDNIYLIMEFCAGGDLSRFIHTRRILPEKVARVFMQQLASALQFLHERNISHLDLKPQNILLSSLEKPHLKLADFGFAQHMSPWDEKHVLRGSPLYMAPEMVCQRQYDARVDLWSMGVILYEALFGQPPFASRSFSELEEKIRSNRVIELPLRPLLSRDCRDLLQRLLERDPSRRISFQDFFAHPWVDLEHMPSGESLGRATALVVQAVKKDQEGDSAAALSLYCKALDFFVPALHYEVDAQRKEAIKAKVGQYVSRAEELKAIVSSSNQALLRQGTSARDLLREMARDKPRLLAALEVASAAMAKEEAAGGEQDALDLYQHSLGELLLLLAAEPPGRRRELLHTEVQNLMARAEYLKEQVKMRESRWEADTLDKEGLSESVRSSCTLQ
The note with it: at 1 µM.

Assay [14] concerns the target T4, Serine/threonine-protein kinase ULK3 (Homo sapiens). To be noted: at 10 µM.
Assay [15] concerns the target Serine/threonine-protein kinase VRK2 (Homo sapiens) (UniProt Q86Y07). To be noted: at 1 µM.
For assay [16] the target is unchanged. To be noted: at 10 µM.
Assay [17] has as its target Serine/threonine-protein kinase WNK2 (Homo sapiens) (UniProt Q9Y3S1). To be noted: at 1 µM.
Assay [18] has the same target. The note with it: at 10 µM.
Assay [19] concerns the target Serine/threonine-protein kinase WNK3 (Homo sapiens) (UniProt Q9BYP7). To be noted: at 1 µM.
The target is the same in assay [20]. The note with it: at 10 µM.

Chain of Serine/threonine-protein kinase VRK2 (Homo sapiens) (Q86Y07 whole entry): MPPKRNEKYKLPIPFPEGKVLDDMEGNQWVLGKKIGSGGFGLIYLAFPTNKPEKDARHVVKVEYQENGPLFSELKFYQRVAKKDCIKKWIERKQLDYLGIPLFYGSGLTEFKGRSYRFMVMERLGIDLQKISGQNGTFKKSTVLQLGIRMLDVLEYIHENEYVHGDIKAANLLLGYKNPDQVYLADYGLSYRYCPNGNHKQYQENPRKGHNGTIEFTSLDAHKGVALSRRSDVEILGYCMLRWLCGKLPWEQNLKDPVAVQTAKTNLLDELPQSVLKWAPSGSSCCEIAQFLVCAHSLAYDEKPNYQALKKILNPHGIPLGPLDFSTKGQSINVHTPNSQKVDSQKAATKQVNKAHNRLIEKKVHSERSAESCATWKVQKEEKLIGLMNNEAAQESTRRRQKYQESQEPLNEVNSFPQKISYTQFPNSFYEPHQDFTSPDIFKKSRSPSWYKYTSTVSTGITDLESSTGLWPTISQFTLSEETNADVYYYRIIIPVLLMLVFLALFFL
Chain of Serine/threonine-protein kinase WNK3 (Homo sapiens) (Q9BYP7 whole entry): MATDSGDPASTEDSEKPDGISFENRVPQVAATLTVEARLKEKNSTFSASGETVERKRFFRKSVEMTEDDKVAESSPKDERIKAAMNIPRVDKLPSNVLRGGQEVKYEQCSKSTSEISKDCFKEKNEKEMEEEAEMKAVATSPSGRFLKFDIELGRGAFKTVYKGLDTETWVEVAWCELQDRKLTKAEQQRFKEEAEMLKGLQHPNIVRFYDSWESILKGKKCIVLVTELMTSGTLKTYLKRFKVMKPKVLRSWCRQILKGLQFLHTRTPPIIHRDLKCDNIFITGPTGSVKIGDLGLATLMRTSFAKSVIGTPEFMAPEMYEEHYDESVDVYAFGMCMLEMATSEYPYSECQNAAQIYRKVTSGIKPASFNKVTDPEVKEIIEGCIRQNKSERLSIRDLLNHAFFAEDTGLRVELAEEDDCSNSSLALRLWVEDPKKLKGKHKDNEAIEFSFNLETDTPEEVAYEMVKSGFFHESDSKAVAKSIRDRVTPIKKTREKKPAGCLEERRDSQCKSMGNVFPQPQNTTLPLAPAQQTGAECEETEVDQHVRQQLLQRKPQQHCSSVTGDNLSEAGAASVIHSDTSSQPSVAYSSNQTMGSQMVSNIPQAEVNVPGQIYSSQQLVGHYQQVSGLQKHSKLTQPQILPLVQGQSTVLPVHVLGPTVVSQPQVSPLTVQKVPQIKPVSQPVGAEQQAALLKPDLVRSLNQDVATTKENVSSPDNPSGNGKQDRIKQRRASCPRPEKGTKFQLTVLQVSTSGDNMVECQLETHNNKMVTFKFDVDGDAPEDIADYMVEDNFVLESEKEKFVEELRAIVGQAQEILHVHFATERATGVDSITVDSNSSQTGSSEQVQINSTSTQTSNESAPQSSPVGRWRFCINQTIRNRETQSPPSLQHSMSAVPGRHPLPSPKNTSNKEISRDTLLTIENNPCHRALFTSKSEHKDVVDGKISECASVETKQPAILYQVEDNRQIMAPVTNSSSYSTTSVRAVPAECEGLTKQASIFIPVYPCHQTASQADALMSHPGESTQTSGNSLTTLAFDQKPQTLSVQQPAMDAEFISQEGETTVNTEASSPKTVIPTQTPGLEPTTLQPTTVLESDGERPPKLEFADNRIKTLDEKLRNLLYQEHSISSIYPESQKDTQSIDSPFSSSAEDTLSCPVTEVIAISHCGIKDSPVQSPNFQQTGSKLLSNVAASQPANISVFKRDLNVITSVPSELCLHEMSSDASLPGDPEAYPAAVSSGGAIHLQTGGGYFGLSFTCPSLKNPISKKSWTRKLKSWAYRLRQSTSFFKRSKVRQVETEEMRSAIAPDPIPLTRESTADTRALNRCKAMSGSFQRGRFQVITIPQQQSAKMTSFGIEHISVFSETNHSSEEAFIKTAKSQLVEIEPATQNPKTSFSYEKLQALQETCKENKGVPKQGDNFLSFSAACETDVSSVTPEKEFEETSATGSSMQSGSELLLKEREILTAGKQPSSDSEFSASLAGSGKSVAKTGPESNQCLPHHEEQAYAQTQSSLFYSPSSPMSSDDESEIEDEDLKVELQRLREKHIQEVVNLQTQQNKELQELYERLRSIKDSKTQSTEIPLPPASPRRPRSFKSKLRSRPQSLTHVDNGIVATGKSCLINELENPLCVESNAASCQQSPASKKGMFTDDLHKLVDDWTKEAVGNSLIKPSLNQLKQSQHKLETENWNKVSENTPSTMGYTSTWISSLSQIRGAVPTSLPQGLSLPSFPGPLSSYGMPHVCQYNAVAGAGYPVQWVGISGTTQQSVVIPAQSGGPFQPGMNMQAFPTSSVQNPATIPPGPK
Chain of Angiopoietin-1 receptor (Homo sapiens) (Q02763 whole entry): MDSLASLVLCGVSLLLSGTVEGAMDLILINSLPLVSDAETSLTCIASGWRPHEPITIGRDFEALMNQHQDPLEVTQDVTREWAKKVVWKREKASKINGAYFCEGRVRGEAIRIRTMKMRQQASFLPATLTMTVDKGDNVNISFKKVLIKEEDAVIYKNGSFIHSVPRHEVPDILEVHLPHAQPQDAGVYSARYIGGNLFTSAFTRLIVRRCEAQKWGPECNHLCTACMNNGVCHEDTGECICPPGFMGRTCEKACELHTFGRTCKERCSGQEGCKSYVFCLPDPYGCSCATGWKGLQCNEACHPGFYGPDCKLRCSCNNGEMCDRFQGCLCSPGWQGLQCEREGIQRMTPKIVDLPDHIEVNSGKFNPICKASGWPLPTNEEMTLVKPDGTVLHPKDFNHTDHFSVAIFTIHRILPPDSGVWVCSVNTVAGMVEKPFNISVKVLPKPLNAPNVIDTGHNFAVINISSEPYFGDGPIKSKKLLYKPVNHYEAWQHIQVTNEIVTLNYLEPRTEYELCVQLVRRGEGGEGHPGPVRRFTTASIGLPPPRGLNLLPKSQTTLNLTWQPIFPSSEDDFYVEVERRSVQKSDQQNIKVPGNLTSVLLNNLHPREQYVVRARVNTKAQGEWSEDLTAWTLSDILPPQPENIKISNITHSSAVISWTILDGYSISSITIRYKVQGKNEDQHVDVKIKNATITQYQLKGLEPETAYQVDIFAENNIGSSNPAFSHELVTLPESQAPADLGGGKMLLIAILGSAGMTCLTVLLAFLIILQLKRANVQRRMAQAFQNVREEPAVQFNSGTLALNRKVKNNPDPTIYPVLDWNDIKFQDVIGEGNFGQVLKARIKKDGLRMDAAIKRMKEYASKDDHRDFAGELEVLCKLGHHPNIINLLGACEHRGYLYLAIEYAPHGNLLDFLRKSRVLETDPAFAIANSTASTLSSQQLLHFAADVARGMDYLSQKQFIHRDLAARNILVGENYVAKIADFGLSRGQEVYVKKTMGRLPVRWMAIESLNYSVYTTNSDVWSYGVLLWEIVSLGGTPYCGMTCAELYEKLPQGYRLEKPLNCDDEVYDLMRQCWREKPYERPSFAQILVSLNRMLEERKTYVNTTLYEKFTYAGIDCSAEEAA

In general, residual activity refers to the signal under treatment as a percentage of the control signal. For `O=c1[nH]c2ccccc2n1C1CCN(Cc2ccc(-c3nc4cc5[nH]cnc5cc4nc3-c3ccccc3)cc2)CC1`, the residual activity in assay [1] worked out at 95%; in [2], 38%; in assay [3] it was 86%; in [4], 37%; in assay [5] it was 86%; in [6], 56%. Besides, the residual activity in [7] stood at 75%; in [8] it was 70%; in assay [9], 102%; in assay [10], 94%; in assay [11] it was 108%; in assay [12] it was 106%. The residual activity in assay [13] was 100%; in [14], 95%; in assay [15] it was 109% (inactive); in [16], 93%; in [17], 117% (inactive); in assay [18], 83%. The results for the residual activity in assay [19] and in assay [20] were 116% (inactive) and 85%, respectively.

Regarding `N/C(=N\[N+](=O)[O-])N/N=C\c1ccc(-c2cccc([N+](=O)[O-])c2)o1`, the residual activity in assay [3] was 90%; in assay [4], 92%; in assay [5] it was 91%; in assay [6], 91%; in [10] it was 80%; in [13] it was 92%. Moreover, the residual activity in [14] is 88%.

In the case of `CCn1cnc2c(Nc3cccc(Cl)c3)nc(N[C@@H]3CCCC[C@@H]3N)nc21`, the residual activity stood at 39% in assay [1]; 7% in assay [2]; 83% in assay [3]; 42% in assay [4]; 12% in assay [5]; 1% in assay [6]. The residual activity in assay [7] amounted to 15%; in assay [8], 0%; in [9], 52%; in assay [10] it was 10%; in assay [11], 54%; in assay [12] it was 15%. Besides, the residual activity in assay [13] was 40%; in assay [14], 8%; in [15], 94% (inactive); in assay [16] it was 48%; in assay [17], 88% (inactive); in [18], 45%. Further, the residual activity is 87% (inactive) in assay [19] and 56% in [20].

On to `C[S+]([O-])c1ccc(-c2nc(-c3ccc(F)cc3)c(-c3ccncc3)[nH]2)cc1` (configuration not stated), for which the residual activity in assay [1] came out at 94%; in assay [2], 89%; in assay [3], 102%; in assay [4], 62%; in [5], 121%; in assay [6], 115%. Further, the residual activity in assay [7] is 94%; in assay [8], 104%; in assay [9], 77%; in [10], 42%; in [11] it was 120%; in assay [12] it was 101%. In addition, the residual activity in [13] is 104%; in assay [14], 104%; in assay [15], 114% (inactive); in assay [16] it was 96%; in assay [17], 117% (inactive); in assay [18] it was 101%. For the same compound, the residual activity is 110% (inactive) in [19] and 100% in assay [20].

As to `COc1cc(OC)c(/C=C2\C(=O)Nc3ccccc32)c(OC)c1`, the residual activity came to 98% in assay [1]; 77% in assay [2]; 93% in [3]; 59% in [4]; 89% in assay [5]; 59% in assay [6]. Further, the residual activity in assay [9] was 107%; in assay [10] it was 100%; in assay [12] it was 99%; in assay [13], 95%; in [14], 95%; in assay [15], 83% (inactive). Moreover, the residual activity in [16] is 32%; in assay [17], 89% (inactive); in [18], 78%; in [19], 93% (inactive); in assay [20] it was 83%.

As to `CC(C)(C)c1cc(C=C(C#N)C#N)cc(Br)c1O`, the residual activity in [2] turned out to be 103%; in assay [3] it was 114%; in [4], 101%; in assay [7] it was 117%; in assay [8] it was 134%; in [9], 112%. Besides, the residual activity in assay [10] is 104%; in assay [11], 113%; in [12], 112%; in assay [13] it was 110%; in assay [14] it was 99%; in [15], 101% (inactive). Besides, the residual activity was 105% in [16]; 114% (inactive) in assay [17]; 114% in [18]; 111% (inactive) in [19]; 105% in assay [20].

Take `CN[C@@H]1C[C@H]2O[C@@](C)([C@@H]1OC)n1c3ccccc3c3c4c(c5c6ccccc6n2c5c31)C(=O)NC4`: the residual activity in assay [7] is 29%; in [8], -12%; in assay [11], 2%; in [12], 0%; in [15] it was 108% (inactive); in [16] it was 90%. In addition, the residual activity is 92% (inactive) in assay [17], 30% in assay [18] and 88% (inactive) in [19].

For the compound `O=C1NC(=O)c2c1c1c3ccccc3n3c1c1c2c2ccccc2n1C1CCC3O1`, the residual activity in [1] came out at 66%; in [2], 76%; in assay [5], 12%; in assay [6], 3%; in assay [7], 19%; in [8], 14%. The residual activity in assay [9] was 71%; in assay [10], 81%; in assay [13], 58%; in assay [14], 58%; in assay [17], 100% (inactive); in assay [18], 99%. Besides, the results for the residual activity in assay [19] and in [20] were 94% (inactive) and 90%, respectively.

For the compound `COC(=O)[C@@]1(O)C[C@H]2O[C@]1(C)n1c3ccccc3c3c4c(c5c6ccccc6n2c5c31)C(=O)NC4`, the residual activity in assay [1] worked out at 3%; in [2] it was 2%; in assay [3] it was 20%; in assay [4], 3%; in assay [7], 0%; in assay [8], 0%. The residual activity in assay [9] worked out at 35%; in [10], 5%; in assay [11], 7%; in [12], 0%; in [13], 0%; in assay [14], 1%. Besides, the residual activity in [15] is 100% (inactive); in assay [16], 101%; in [17], 63% (inactive); in assay [18] it was 12%; in assay [19], 70% (inactive); in assay [20] it was 8%.
